{"source": "paper PMC4552634", "about": "“A New Set of Chemical Starting Points with Plasmodium falciparum Transmission-Blocking Potential for Antimalarial Drug Discovery” (PLoS ONE, 2015)", "note": "Out of some 13,000 compounds screened, about 3,200 (25%) showed an effect of 50% or more. This is one part of the list.", "data": [{"tested_on": "P. falciparum stage V gametocytes", "set-up": "BacTiter-Glo ATP luminescence viability of purified stage V gametocytes in 384-well plates, per cent inhibition versus DMSO", "conditions": "48 h, 5 µM; inhibitor", "units": {"% Inhibition": "%"}, "values": [{"smiles": "CN(C)CCOc1ccc2c(c1)OC(C)(C)C=C2c1cccc2ccccc12", "note": "[TCMDC-131402]", "% Inhibition": -10.44}, {"smiles": "COc1ccc(CNCc2ccc(-c3ccc(-c4nc5cc(F)ccc5[nH]4)cc3)cc2)cc1.O=C(O)C(F)(F)F", "note": "[TCMDC-132725]", "% Inhibition": -52.38}, {"smiles": "Cc1cc(N2CC=CCC2)nc(/N=C(\\N)Nc2ccc(Cl)cc2)n1", "note": "[TCMDC-131240]", "% Inhibition": 30.94}, {"smiles": "Fc1ccc(-c2cncc(Nc3ccncc3)n2)cc1", "note": "[TCMDC-134499]", "% Inhibition": 21.35}, {"smiles": "CCCN(Cc1nnc(-c2ccco2)o1)C(=O)C1CCN(c2ncc(C(F)(F)F)cc2Cl)CC1", "note": "[TCMDC-125335]", "% Inhibition": -10.32}, {"smiles": "CN(C)CCOc1ccc(N2CCN(CCCCNC(=O)c3ccc(NC(=O)c4ccc(Cl)cc4)cc3)CC2)cc1", "note": "[TCMDC-138289]", "% Inhibition": 85.59}, {"smiles": "COc1ccc(CNC2CCN(C)CC2)cc1-c1ccc(S(=O)(=O)NCCc2ccccn2)c(C)c1", "note": "[TCMDC-132271]", "% Inhibition": 72.47}, {"smiles": "OCCCCCCNc1nc(NCc2ccccc2-c2ccc(C(F)(F)F)cc2)nc(N2CCNCC2)n1", "note": "[TCMDC-134126]", "% Inhibition": 66.94}, {"smiles": "CN(C)C(=O)c1ccc(CN(Cc2ccc3c(c2)OCCO3)Cc2ccc3c(c2)OCO3)cc1", "note": "[TCMDC-136612]", "% Inhibition": -1.47}, {"smiles": "Cc1ccc(F)c(C(=O)Nc2cccc(-c3nn4ccccc4c3-c3ccnc(Nc4cccc(F)c4)n3)c2)c1F", "note": "[TCMDC-135846]", "% Inhibition": -36.31}, {"smiles": "CCc1ccc(CN2CCC(CNC(=O)c3cc(-c4cccc(C(F)(F)F)c4)cs3)C2)cc1", "note": "(stereo not drawn) [TCMDC-134430]", "% Inhibition": 102.1}, {"smiles": "COc1ccc(Nc2ccnc3cc(-c4ccccn4)ccc23)cc1OC", "note": "[TCMDC-138207]", "% Inhibition": -27.22}, {"smiles": "CC(CN1CCN(C)CC1)C(=O)Nc1cccc(-c2cccc(-c3nc4ccccc4[nH]3)c2)c1", "note": "(stereo not drawn) [TCMDC-137141]", "% Inhibition": 72.32}, {"smiles": "CC1CN(CC(O)Cn2c3ccc(Br)cc3c3cc(Br)ccc32)CC(C)O1", "note": "(stereo not drawn) [TCMDC-124072]", "% Inhibition": 94.88}, {"smiles": "Nc1cc(-c2cccc(Cl)c2)nn1-c1ccnc2cc(Cl)ccc12", "note": "[TCMDC-134027]", "% Inhibition": -29.85}, {"smiles": "CCCc1ccccc1OCC(O)CN(C1CCCC1)C1CCCC1", "note": "(stereo not drawn) [TCMDC-131423]", "% Inhibition": -5.815}, {"smiles": "O=C(c1cccc(-c2cccc(-c3nc4cc(F)ccc4[nH]3)c2)c1)N1CCCCC1CN1CCC(O)C1", "note": "(stereo not drawn) [TCMDC-132350]", "% Inhibition": 0.1683}, {"smiles": "Cc1cc(-c2ccc(CNC3Cc4ccccc4C3)cc2)ccc1S(=O)(=O)NCCN1CCCC1", "note": "[TCMDC-132243]", "% Inhibition": 88.03}, {"smiles": "CCC(C)CN1CCN(c2cc(NC(=O)c3cccs3)ccn2)C(C)C1", "note": "(stereo not drawn) [TCMDC-134995]", "% Inhibition": 14.25}, {"smiles": "CCCCCC(C)N=C(Nc1ccc(C#N)cc1O)Nc1ccccc1Br", "note": "(stereo not drawn) [TCMDC-140129]", "% Inhibition": -25.57}, {"smiles": "Cc1cc(N2CCCCC2)nc2ccc(NC(=O)c3cncc(Br)c3)cc12", "note": "[TCMDC-124421]", "% Inhibition": 17.06}, {"smiles": "CC(=O)Nc1ccc2[nH]cc(C3CCN(CC4CCC(NC(=O)/C=C/c5ccccc5Cl)CC4)CC3)c2n1", "note": "(stereo not drawn) [TCMDC-140111]", "% Inhibition": 60.6}, {"smiles": "N#Cc1cccc(Nc2nccc(NCC(O)c3ccccc3C(F)(F)F)n2)c1", "note": "(stereo not drawn) [TCMDC-136576]", "% Inhibition": -28.54}, {"smiles": "COc1ccc2nccc([C@@H](O)CN3CCC(NCc4cc5c(F)ccc(F)c5[nH]4)CC3)c2n1", "note": "[TCMDC-140749]", "% Inhibition": 33.6}, {"smiles": "CC(=O)Nc1ccc(NC(=O)c2cc(-c3ccc(C)cc3O)n[nH]2)cc1", "note": "[TCMDC-125182]", "% Inhibition": 0.9116}, {"smiles": "COCc1ccccc1C(=O)NCCOc1cc(C)cc(C)c1", "note": "[TCMDC-134843]", "% Inhibition": -15.71}, {"smiles": "COc1cccc(Nc2nnc(SCC(=O)NNC(=O)c3ccccn3)s2)c1", "note": "[TCMDC-124565]", "% Inhibition": 57.52}, {"smiles": "CN(C)c1ccc(C=CC(=O)NC(=O)c2ccccc2O)cc1", "note": "[TCMDC-125391]", "% Inhibition": 21.33}, {"smiles": "Nc1ccc2[nH]cc(C3CCN(CC4CCC(NC(=O)/C=C/c5ccc(Cl)c(Cl)c5)CC4)CC3)c2n1", "note": "(stereo not drawn) [TCMDC-140064]", "% Inhibition": 97.26}, {"smiles": "Cc1onc(-c2ccccc2)c1C(=O)Nc1nc(-c2ccccn2)nc2ccsc12", "note": "[TCMDC-135272]", "% Inhibition": -61.64}, {"smiles": "O=C(/C=C/c1ccc(Cl)c(Cl)c1)NCCCCN1CCCN(C(=O)Nc2ccc(C(F)(F)F)cc2)CC1", "note": "[TCMDC-135930]", "% Inhibition": -28.77}, {"smiles": "CCN(CC)Cc1ccc2c(=O)cc(CCc3cccc(F)c3F)n(CC(=O)N(Cc3ccc(-c4ccc(C(F)(F)F)cc4)cc3)C(C)C)c2c1", "note": "[TCMDC-141567]", "% Inhibition": 74.8}, {"smiles": "CC(C)CCN1CCC(Oc2ccc(NC(=O)c3cccs3)cc2Cl)CC1", "note": "[TCMDC-133974]", "% Inhibition": 92.16}, {"smiles": "O=C(Nc1ccc(-c2cccc(-c3nc4ccc(C(F)(F)F)cc4[nH]3)c2)cc1)c1ccncc1", "note": "[TCMDC-136964]", "% Inhibition": -22.85}, {"smiles": "CC(C)COc1ccc(Cl)cc1Cc1ccc(-c2nc3c(F)cccc3[nH]2)o1", "note": "[TCMDC-136661]", "% Inhibition": 74.56}, {"smiles": "COc1ccc(CCNCCCCCCNCCc2ccc(-c3ccccc3)cc2)cc1OC", "note": "[TCMDC-131267]", "% Inhibition": 96.14}, {"smiles": "COc1ccc(C=CC(=O)N2CCC(CN3CCC(c4c[nH]c5ccccc45)CC3)CC2)cc1OC", "note": "[TCMDC-139944]", "% Inhibition": -13.45}, {"smiles": "CN1CCN(CC(=O)Nc2ccc(-c3cccc(-c4nc5ccc(C(F)(F)F)cc5[nH]4)c3)cc2)CC1", "note": "[TCMDC-136981]", "% Inhibition": 72.32}, {"smiles": "O=C(/C=C/c1ccc(Cl)c(Cl)c1)NCCCCCN1CCCC(C(=O)Nc2cccc(Cl)c2)C1", "note": "(stereo not drawn) [TCMDC-136122]", "% Inhibition": -10.14}, {"smiles": "O=C(N[C@H]1CCN(Cc2ccc(OC3CCN(Cc4ccccc4)CC3)cc2)C1)c1ccc(Cl)c(Cl)c1", "note": "[TCMDC-140265]", "% Inhibition": 57.35}, {"smiles": "COc1ccccc1NC(=O)NC1CCN(CCCCCNC(=O)/C=C/c2ccc(Cl)c(Cl)c2)CC1", "note": "[TCMDC-139385]", "% Inhibition": -13.68}, {"smiles": "COCCNCc1cccc(-c2ccc(CN(C(=O)NC3CCCCC3)C3CCN(Cc4ccccc4)CC3)cc2)c1", "note": "[TCMDC-140636]", "% Inhibition": 84.07}, {"smiles": "CCCCCCCc1c2c(C)c(C(=O)OCC)nc-2cc2n1CC(C)=C2C", "note": "[TCMDC-124023]", "% Inhibition": 93.66}, {"smiles": "FC(F)(F)c1ccc2[nH]c(-c3cccc(-c4cccc(CNCC5CCCO5)c4)c3)nc2c1.O=C(O)C(F)(F)F", "note": "(stereo not drawn) [TCMDC-133102]", "% Inhibition": -56.01}, {"smiles": "CC1CN(c2ccc3[nH]cc(Sc4ccc(-c5cccs5)cc4)c3c2)CC(C)N1", "note": "(stereo not drawn) [TCMDC-136644]", "% Inhibition": -55.49}, {"smiles": "Cc1cc2c(NC(=O)NC3CCN(Cc4ccc(Cl)c(Cl)c4)CC3)cccc2cn1", "note": "[TCMDC-141771]", "% Inhibition": 11.02}, {"smiles": "c1ccc(CNc2nc(NCCc3cnc[nH]3)nc(NCc3cccc4ccccc34)n2)cc1", "note": "[TCMDC-139737]", "% Inhibition": 1.176}, {"smiles": "Cc1cccc2[nH]c(-c3ccc(-c4ccc(CN5CCN(CCO)CC5)cc4)cc3)nc12", "note": "[TCMDC-133033]", "% Inhibition": 4.83}, {"smiles": "O=C(COc1ccccc1)NC1CCN(c2ccnc3cc(Cl)ccc23)C1", "note": "(stereo not drawn) [TCMDC-133669]", "% Inhibition": -12.2}, {"smiles": "Cn1c(NC(=O)CCCCCNC(=O)c2ccc(O)c(-c3ccc(Cl)c(Cl)c3)c2)nc2ccccc21", "note": "[TCMDC-140880]", "% Inhibition": 4.339}, {"smiles": "COc1cccc(CN2CCC(CCOC(c3ccccc3)c3ccc(Cl)cc3)CC2)c1O", "note": "(stereo not drawn) [TCMDC-136040]", "% Inhibition": -76.2}, {"smiles": "COc1cc(NC(=O)c2ccc3oc4ccccc4c3c2)ccc1OCCN1CCCCC1", "note": "[TCMDC-140701]", "% Inhibition": -7.89}, {"smiles": "COc1cncc(/C=C/c2cncc(C(=O)NCCc3ccc(Cl)cc3Cl)c2)c1", "note": "[TCMDC-134508]", "% Inhibition": -1.142}, {"smiles": "CC(=O)C1(c2ccccc2)CCN(CCC2(c3ccc(Cl)c(Cl)c3)CN(C(=O)CC(C)C)CCO2)CC1", "note": "(stereo not drawn) [TCMDC-135324]", "% Inhibition": -34.64}, {"smiles": "Cc1nc(N)nc(N)c1Oc1cccc(Cl)c1", "note": "[TCMDC-137376]", "% Inhibition": -5.588}, {"smiles": "Cc1cc2nc(-c3ccc(C(=O)NCc4ccc(Cl)c(Cl)c4)cc3)[nH]c2cc1C", "note": "[TCMDC-140430]", "% Inhibition": 14.5}, {"smiles": "C=C[C@H]1CN2CC[C@H]1C[C@@H]2[C@@H](O)c1ccnc2ccccc12", "note": "[TCMDC-123933]", "% Inhibition": 7.627}, {"smiles": "Fc1ccc2[nH]c(-c3cccc(-c4cccc(CNCCN5CCNCC5)c4)c3)nc2c1", "note": "[TCMDC-132860]", "% Inhibition": 97.72}, {"smiles": "CC1(C)CCCN(C(=O)c2cccc(-n3nc(-c4ccc(Cl)cc4)cc3N)c2)C1", "note": "[TCMDC-134042]", "% Inhibition": -38.1}, {"smiles": "CCCN(CCC)C(=O)c1cc(C(=O)N[C@@H](Cc2ccccc2)[C@H](O)CNCc2cccc(OC)c2)cc(N2CCCCS2(=O)=O)c1", "note": "[TCMDC-138893]", "% Inhibition": -16.98}, {"smiles": "N#Cc1ccc(-c2ccc(C(=O)Nc3ccc4c(c3)CCN(C3CCC3)CC4)nc2)cc1", "note": "[TCMDC-136032]", "% Inhibition": 15.17}, {"smiles": "Cc1cccc2[nH]c(-c3cccc(-c4cccc(NC(=O)c5cccnc5Cl)c4)c3)nc12", "note": "[TCMDC-136839]", "% Inhibition": 42.83}, {"smiles": "Cn1c(=O)c2cc(C(=O)NCCCN3CCCCCC3)sc2c2ccccc21", "note": "[TCMDC-123889]", "% Inhibition": 59.14}, {"smiles": "CC(C)COc1ccc(Cl)cc1Cc1nc(-c2nc3ccc(CN4CCN(C)CC4)cc3[nH]2)co1", "note": "[TCMDC-136812]", "% Inhibition": 12.89}, {"smiles": "Cc1cccc2[nH]c(-c3cccc(-c4ccc(NC(=O)CC5NC(=O)c6ccccc65)cc4)c3)nc12", "note": "(stereo not drawn) [TCMDC-137094]", "% Inhibition": -30.82}, {"smiles": "O=C(Nc1cccc(-c2cccc(F)c2)c1)C1CCN(Cc2ccc(O)cc2)CC1", "note": "[TCMDC-124688]", "% Inhibition": 48.55}]}]}
